Experimental data taken from PubChem BioAssay (EPA / NIEHS).
“And” between values parts separate entries of the source, which are not always exact repeats. Identical values can stand only once. Inconclusive results are not listed. The source holds several records for some structures; these can differ, active in one and inactive in another. The source made the active and inactive calls. The calls were made as follows, unless noted: active = hit-call score of the fitted dose curve at least 0.9, where 1 is the maximum; inactive = score below 0.9.

What was measured:
[1] = BSK_3C_TissueFactor: BioMAP Diversity Plus: 3C Assay for Tissue Factor Biomarker Activity (AID 2282997); settings: BioMAP 3C HUVEC, tissue factor biomarker readout; actives raise or lower the signal
Summary of the method: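 Primary human umbilical vein endothelial cells in the 3C system were exposed to test chemical for 24 h, then Tissue Factor measured by ELISA. Activity was fitted bidirectionally against DMSO as negative control and baseline.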

[2] = BSK_3C_uPAR: BioMAP Diversity Plus: 3C Assay for Urokinase-type plasminogen activator receptor (uPAR) Biomarker Activity (AID 2282998); settings: BioMAP 3C HUVEC, uPAR biomarker ELISA; actives raise or lower the signal
Summary of the method: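 In this endothelial cell-based assay, human umbilical vein primary cells were treated with chemicals and harvested at 24 h. uPAR was quantified using ELISA, with gains or losses fitted relative to DMSO controls.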

[3] = BSK_3C_VCAM1: BioMAP Diversity Plus: 3C Assay for Vascular cell adhesion molecule 1 (VCAM1) Biomarker Activity (AID 2282999); settings: BioMAP 3C HUVEC, VCAM1 ELISA, cytokine-stimulated; actives raise or lower the signal
Summary of the method: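 Endothelial cells from human umbilical vein are treated with test chemical. At 24 h, VCAM-1 is measured by ELISA, and responses in either direction are fitted relative to DMSO.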

[4] = BSK_4H_Eotaxin3: BioMAP Diversity Plus: 4H Assay for Eotaxin 3 Biomarker Activity (AID 2283000); settings: primary human endothelial cells (HUVEC); actives raise or lower the signal
Summary of the method: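 HUVEC, 24 h post-dose, ELISA for Eotaxin-3/CCL26. Gain or loss of signal fitted bidirectionally vs DMSO baseline.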

[5] = read-out: Intercellular Adhesion Molecule 1 (ICAM1), ICAM1 (gene 3383); assay: BSK_3C_ICAM1: BioMAP Diversity Plus: 3C Assay for Intercellular Adhesion Molecule 1 (ICAM1) Biomarker Activity (AID 2283003); settings: primary human endothelial cells (HUVEC); actives raise or lower the signal
Summary of the method: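 HUVEC primary cells stimulated under 3C conditions; ICAM1 measured by ELISA 24 h after compound dosing. Curves fitted bidirectionally against the DMSO baseline. Overt cytotoxicity checked by SRB staining of parallel cultures.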

[6] = ATG_NF_kB_CIS: Attagene CIS-FACTORIAL HepG2 Assay for human Nuclear Factor Kappa B (NF-kB) (AID 2282991); settings: HepG2 Attagene cis-factorial NF-kB reporter mRNA; actives raise or lower the signal
Summary of the method: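 HepG2, transient multi-reporter transfection, cis promoter elements (endogenous TFs). 24 h exposure. Total RNA → RT → PCR → 6-FAM label → HpaI → CE. Gain/loss vs DMSO.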

[7] = ATG_Oct_MLP_CIS: Attagene CIS-FACTORIAL HepG2 Assay for human Octamer-Binding Transcription Factor (Oct) (AID 2282993); settings: HepG2 Attagene cis-factorial Oct reporter, mRNA; actives raise or lower the signal
Summary of the method: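 Using HepG2 cells bearing transfected cis-reporter constructs, mRNA induction was read after 24 h by fluorescent RT-PCR and capillary electrophoresis, with DMSO defining baseline for gain- or loss-of-signal fits.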

[8] = target: human Peroxisome Proliferator-activated Receptor alpha (PPARa), PPARA (gene 5465) (UniProt Q07869); assay: ATG_PPARa_TRANS: Attagene TRANS-FACTORIAL HepG2 Assay for human Peroxisome Proliferator-activated Receptor alpha (PPARa) (AID 2283001; active = hit-call score of the fitted dose curve at least 0.9, where 1 is the maximum;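 as to AC50: potency for gain of reporter signal over DMSO so agonist or activator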)
Summary of the method: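 Read-out is fluorescence of reporter cDNA fragments resolved by capillary electrophoresis after RT-PCR. Human HepG2 liver cells carried transfected PPARa-Gal4 chimera and GAL4-UAS reporter units, treated 24 h; activity scored as increase over DMSO.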

[9] = target: human Peroxisome Proliferator-activated Receptor delta (PPARd), PPARD (gene 5467) (UniProt Q03181); assay: ATG_PPARd_TRANS: Attagene TRANS-FACTORIAL HepG2 Assay for human Peroxisome Proliferator-activated Receptor delta (PPARd) (AID 2283002; active = hit-call score of the fitted dose curve at least 0.9, where 1 is the maximum)
Summary of the method: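 Transient HepG2 transfection (multiple GAL4-UAS RTUs, chimeric receptor-Gal4); 24 h dosing; total RNA → oligo(dT) RT → PCR → 6-FAM primer extension → HpaI cut → CE. Positive direction vs DMSO.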

[10] = target: Nuclear receptor subfamily 1 group I member 2 (Homo sapiens) (UniProt O75469); assay: ATG_PXR_TRANS: Attagene TRANS-FACTORIAL HepG2 Assay for human Pregnane X Receptor (PXR) (AID 2283008; active = hit-call score of the fitted dose curve at least 0.9, where 1 is the maximum)
Summary of the method: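 HepG2 cells transiently transfected with GAL4-UAS reporter units and PXR-Gal4 chimera, exposed 24 h. Reporter mRNA quantified by RT-PCR, fluorescent labelling, HpaI digestion and capillary electrophoresis; gain of signal vs DMSO.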

[11] = target: Retinoic acid receptor RXR-alpha (Homo sapiens) (UniProt P19793); assay: ATG_RXRa_TRANS: Attagene TRANS-FACTORIAL HepG2 Assay for human Retinoid X Receptor alpha (RXRa) (AID 2283012; active = hit-call score of the fitted dose curve at least 0.9, where 1 is the maximum)
Summary of the method: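 HepG2 cells transiently transfected with GAL4-UAS reporter units and chimeric RXRa-Gal4 protein, treated 24 h. Reporter mRNA measured by RT-PCR, fluorescent labelling, HpaI digestion and capillary electrophoresis. Induction fitted against DMSO.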

[12] = BSK_3C_Proliferation: Cell Proliferation Assessment in the BioMAP Diversity Plus: 3C Assay (AID 2283006); settings: primary human endothelial cells (HUVEC);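 as to AC50: potency may reflect either rise or fall in cell number versus DMSO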
Summary of the method: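 Subconfluent HUVEC (3C system) cultured with chemical; relative cell number read at 48 h by sulforhodamine B total-protein staining (0.1% SRB after 10% TCA fixation, 560 nm). Bidirectional fit relative to DMSO.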

[13] = ATG_NRF2_ARE_CIS: Attagene CIS-FACTORIAL HepG2 Assay for human Nuclear Factor Erythroid 2 Related Factor 2 (NFR2) response to Antioxidant Response Elements (ARE) (AID 2282992); settings: HepG2 Attagene ARE/NRF2 reporter, transcription factor activity; actives raise or lower the signal;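 as to AC50: reporter mRNA level measured by RT-PCR and capillary electrophoresis fluorescence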
Summary of the method: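 HepG2 cells transiently transfected with multiplexed cis-element reporter constructs, 24 h after chemical dosing; reporter mRNA quantified by RT-PCR, fluorescent primer extension, HpaI digestion and capillary electrophoresis. Bidirectional fit relative to DMSO.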

[14] = target: human Retinoic Acid Receptor beta (RARb), RARB (gene 5915) (UniProt P10826); assay: ATG_RARb_TRANS: Attagene TRANS-FACTORIAL HepG2 Assay for human Retinoic Acid Receptor beta (AID 2283004; active = hit-call score of the fitted dose curve at least 0.9, where 1 is the maximum)
Summary of the method: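 HepG2 cells transiently transfected with multiplexed GAL4-UAS reporter units expressing chimeric NR–Gal4 fusions; 24 h compound exposure. Reporter mRNA quantified by RT-PCR, 6-FAM labelling, HpaI digestion and capillary electrophoresis; gain-of-signal fitted against DMSO baseline.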

[15] = target: human Retinoic Acid Receptor gamma (RARg), RARG (gene 5916) (UniProt P13631); assay: ATG_RARg_TRANS: Attagene TRANS-FACTORIAL HepG2 Assay for human Retinoic Acid Receptor gamma (RARg) (AID 2283009; active = hit-call score of the fitted dose curve at least 0.9, where 1 is the maximum)
Summary of the method: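 HepG2 transiently transfected with GAL4-UAS reporter units and chimeric NR-Gal4 constructs; 24 h compound exposure. Reporter mRNA quantified by RT-PCR, FAM labeling, HpaI digestion and capillary electrophoresis; gain-of-signal versus DMSO.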

[16] = target: human RAR-related Orphan Receptor beta (RORb), RORB (gene 6096) (UniProt Q92753); assay: ATG_RORb_TRANS: Attagene TRANS-FACTORIAL HepG2 Assay for human RAR-related Orphan Receptor beta (RORb) (AID 2283010; active = hit-call score of the fitted dose curve at least 0.9, where 1 is the maximum)
Summary of the method: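 HepG2 cells transiently transfected with GAL4-UAS reporter units expressing chimeric NR-Gal4 protein; reporter mRNA measured 24 h after dosing by RT-PCR, 6-FAM labelling and capillary electrophoresis. Gain-of-signal fitted relative to DMSO baseline.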

[17] = target: Cellular tumor antigen p53 (Homo sapiens) (UniProt P04637); assay: ATG_p53_CIS: Attagene CIS-FACTORIAL HepG2 Assay for human p53 Transcription Factor (AID 2282994); settings: HepG2 p53 cis-element reporter, Attagene mRNA; actives raise or lower the signal
Summary of the method: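 HepG2 cells transiently transfected with cis-regulated multiple reporter transcription units, dosed 24 h. Reporter mRNA measured by RT-PCR, 6-FAM primer extension, HpaI digestion and capillary electrophoresis; bidirectional fit relative to DMSO.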

[18] = target: Peroxisome proliferator-activated receptor gamma (Homo sapiens) (UniProt P37231); assay: ATG_PPARg_TRANS: Attagene TRANS-FACTORIAL HepG2 Assay for human Peroxisome Proliferator-activated Receptor-gamma (PPARg) (AID 2283007; active = hit-call score of the fitted dose curve at least 0.9, where 1 is the maximum)
Summary of the method: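 Multiplexed reporter transcription units in HepG2, 24 h dosing, reporter transcripts quantified by fluorescent RT-PCR and capillary electrophoresis. Increase over DMSO scored.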

Measured: AC50

Chain of Peroxisome proliferator-activated receptor gamma (Homo sapiens) (P37231 whole entry, looked up): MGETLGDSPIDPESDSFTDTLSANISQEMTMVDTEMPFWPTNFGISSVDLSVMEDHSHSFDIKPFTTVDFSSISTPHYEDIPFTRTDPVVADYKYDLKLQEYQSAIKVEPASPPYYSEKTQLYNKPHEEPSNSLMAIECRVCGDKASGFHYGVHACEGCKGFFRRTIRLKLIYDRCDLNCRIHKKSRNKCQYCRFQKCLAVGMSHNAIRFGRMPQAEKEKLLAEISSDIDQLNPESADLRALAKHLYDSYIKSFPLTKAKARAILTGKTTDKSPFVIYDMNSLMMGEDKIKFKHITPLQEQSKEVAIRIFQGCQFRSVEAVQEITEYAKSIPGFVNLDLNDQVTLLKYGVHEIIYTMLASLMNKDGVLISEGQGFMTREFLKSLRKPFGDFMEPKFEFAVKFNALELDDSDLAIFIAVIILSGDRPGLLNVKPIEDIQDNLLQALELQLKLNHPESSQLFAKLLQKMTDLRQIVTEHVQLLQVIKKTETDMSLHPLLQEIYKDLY
Chain of human Retinoic Acid Receptor gamma (RARg), RARG (gene 5916) (P13631 whole entry, looked up, the tested form may be a part): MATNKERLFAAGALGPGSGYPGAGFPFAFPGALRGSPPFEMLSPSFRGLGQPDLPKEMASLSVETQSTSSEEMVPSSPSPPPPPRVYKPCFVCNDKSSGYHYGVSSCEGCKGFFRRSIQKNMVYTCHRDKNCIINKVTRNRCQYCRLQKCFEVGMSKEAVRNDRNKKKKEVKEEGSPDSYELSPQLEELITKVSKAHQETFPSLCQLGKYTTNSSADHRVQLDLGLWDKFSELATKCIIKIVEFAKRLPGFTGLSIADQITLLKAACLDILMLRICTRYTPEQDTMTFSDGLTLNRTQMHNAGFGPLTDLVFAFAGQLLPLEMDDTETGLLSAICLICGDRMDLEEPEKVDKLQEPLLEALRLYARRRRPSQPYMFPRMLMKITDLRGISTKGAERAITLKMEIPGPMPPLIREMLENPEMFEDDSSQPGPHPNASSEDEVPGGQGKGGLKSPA
Chain of human Peroxisome Proliferator-activated Receptor delta (PPARd), PPARD (gene 5467) (Q03181 whole entry, looked up, the tested form may be a part): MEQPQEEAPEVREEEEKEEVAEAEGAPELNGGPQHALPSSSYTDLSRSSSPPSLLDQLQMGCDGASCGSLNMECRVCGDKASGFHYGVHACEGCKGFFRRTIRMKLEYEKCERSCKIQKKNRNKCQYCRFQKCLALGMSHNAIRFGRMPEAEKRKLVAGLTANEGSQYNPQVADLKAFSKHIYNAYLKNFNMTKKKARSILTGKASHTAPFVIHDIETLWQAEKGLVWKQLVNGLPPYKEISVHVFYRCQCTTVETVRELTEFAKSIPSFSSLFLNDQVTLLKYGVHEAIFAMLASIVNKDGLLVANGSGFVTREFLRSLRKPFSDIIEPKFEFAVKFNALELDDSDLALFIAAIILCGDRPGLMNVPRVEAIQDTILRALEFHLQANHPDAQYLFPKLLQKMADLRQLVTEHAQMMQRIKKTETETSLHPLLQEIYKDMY
Chain of human RAR-related Orphan Receptor beta (RORb), RORB (gene 6096) (Q92753 whole entry, looked up, the tested form may be a part): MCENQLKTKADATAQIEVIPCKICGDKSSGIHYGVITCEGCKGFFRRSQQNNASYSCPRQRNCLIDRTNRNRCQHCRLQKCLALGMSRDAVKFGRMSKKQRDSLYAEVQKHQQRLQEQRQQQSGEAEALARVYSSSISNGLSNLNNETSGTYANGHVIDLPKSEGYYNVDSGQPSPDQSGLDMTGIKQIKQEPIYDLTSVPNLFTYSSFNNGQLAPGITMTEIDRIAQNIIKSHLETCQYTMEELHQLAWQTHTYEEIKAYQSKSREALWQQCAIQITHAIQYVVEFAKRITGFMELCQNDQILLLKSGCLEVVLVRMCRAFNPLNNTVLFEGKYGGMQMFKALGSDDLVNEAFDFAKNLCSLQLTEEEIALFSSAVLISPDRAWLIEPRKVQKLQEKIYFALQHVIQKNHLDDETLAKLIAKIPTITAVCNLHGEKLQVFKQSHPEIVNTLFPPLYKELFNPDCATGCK
Chain of human Peroxisome Proliferator-activated Receptor alpha (PPARa), PPARA (gene 5465) (Q07869 whole entry, looked up, the tested form may be a part): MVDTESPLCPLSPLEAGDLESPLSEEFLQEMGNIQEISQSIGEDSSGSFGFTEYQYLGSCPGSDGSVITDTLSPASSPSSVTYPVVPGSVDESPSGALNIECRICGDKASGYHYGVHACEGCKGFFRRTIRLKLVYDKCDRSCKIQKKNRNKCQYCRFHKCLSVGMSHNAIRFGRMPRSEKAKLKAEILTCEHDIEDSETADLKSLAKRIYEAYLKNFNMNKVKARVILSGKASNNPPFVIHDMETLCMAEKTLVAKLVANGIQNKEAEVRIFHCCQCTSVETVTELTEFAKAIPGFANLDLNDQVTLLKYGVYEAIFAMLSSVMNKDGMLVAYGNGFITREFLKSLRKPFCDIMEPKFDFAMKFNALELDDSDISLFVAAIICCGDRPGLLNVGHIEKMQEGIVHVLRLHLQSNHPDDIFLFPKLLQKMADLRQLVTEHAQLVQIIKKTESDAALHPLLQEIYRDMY
Chain of human Retinoic Acid Receptor beta (RARb), RARB (gene 5915) (P10826 whole entry, looked up, the tested form may be a part): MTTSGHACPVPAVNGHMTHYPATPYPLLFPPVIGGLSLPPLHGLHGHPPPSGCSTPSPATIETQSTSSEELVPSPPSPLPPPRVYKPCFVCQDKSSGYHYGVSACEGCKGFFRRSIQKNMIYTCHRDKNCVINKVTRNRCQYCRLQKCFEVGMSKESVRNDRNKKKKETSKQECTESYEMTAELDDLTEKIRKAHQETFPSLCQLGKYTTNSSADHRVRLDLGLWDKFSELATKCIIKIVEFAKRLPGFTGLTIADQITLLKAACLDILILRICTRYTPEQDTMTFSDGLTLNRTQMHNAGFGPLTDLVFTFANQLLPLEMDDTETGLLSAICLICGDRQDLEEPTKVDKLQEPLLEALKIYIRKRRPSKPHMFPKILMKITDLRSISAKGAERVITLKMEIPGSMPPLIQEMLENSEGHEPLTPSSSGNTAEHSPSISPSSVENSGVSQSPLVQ
Chain of Retinoic acid receptor RXR-alpha (Homo sapiens) (P19793 whole entry, looked up, the tested form may be a part): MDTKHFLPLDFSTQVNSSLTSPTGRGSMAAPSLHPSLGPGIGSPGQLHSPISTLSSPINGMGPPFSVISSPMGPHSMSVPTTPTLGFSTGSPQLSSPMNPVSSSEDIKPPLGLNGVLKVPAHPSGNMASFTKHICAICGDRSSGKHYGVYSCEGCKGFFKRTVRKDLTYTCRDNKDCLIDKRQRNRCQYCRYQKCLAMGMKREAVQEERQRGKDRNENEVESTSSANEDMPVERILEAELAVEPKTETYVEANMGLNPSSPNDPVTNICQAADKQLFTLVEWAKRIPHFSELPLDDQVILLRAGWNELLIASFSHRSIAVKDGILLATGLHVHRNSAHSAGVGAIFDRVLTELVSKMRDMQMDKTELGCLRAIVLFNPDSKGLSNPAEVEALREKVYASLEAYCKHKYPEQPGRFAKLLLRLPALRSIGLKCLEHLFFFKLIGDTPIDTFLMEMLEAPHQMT
Chain of Nuclear receptor subfamily 1 group I member 2 (Homo sapiens) (O75469 whole entry, looked up, the tested form may be a part): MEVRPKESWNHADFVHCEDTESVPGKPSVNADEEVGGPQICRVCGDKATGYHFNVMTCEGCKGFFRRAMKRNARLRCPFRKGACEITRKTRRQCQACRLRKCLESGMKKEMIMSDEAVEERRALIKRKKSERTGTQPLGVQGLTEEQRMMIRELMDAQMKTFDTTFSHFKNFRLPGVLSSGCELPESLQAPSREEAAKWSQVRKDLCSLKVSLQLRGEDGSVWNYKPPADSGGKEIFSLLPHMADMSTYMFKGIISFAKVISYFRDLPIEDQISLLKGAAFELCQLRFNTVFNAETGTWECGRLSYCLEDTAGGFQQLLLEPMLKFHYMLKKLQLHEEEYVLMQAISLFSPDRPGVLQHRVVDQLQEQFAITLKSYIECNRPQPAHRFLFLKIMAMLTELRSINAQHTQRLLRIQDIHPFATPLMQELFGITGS
Chain of Cellular tumor antigen p53 (Homo sapiens) (P04637 whole entry, looked up): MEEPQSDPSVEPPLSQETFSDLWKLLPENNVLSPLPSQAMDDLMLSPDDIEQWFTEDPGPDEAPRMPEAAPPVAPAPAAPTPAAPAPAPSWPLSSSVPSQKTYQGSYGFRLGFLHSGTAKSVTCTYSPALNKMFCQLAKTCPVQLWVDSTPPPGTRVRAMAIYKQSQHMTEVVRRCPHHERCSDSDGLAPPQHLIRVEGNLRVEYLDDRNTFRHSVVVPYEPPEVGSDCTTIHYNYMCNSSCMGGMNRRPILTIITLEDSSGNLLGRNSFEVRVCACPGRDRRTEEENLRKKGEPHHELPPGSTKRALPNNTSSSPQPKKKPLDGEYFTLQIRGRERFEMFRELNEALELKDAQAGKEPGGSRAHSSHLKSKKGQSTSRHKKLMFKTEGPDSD

O=C(O)CC(O)(CC(=O)O)C(=O)O
inactive: [1] | [2] | [3] | [4] | [5]

Nc1nc(Cl)nc2c1ncn2[C@H]1C[C@H](O)[C@@H](CO)O1
active: [6] 16.9 µM | [1] 0.494 µM | [8] 66.5 µM
inactive: [7] | [2] | [3] | [4] | [9] | [5] | [10] | [11]

CCCCC(CC)CO (centres undefined)
not listed: [9] | [13] | [14] | [15] | [16] | [17] | [18]
inactive: all other assays above

NC=O
not listed: [4] | [11] | [17] | [18]
inactive: all other assays above

C/C=C/C=C/C(=O)O
inactive: [13] | [7] | [1] | [2] | [3] | [4] | [5] | [10] | [16]

O=C(O)CN(CC(=O)O)CC(=O)O
not listed: [4] | [10] | [12] | [14] | [16] | [17] | [18]
inactive: all other assays above

CN(C)CCCN1c2ccccc2Sc2ccc(Cl)cc21
inactive: [6] | [8] | [9] | [10] | [11]
active: [7] 11.1 µM | [17] 6.92 µM | [1] 5.43 µM | [2] 25.1 µM | [3] 36.8 µM | [4] 35.9 µM | [12] 25 µM

CN(C)CCCN(C)CCCN(C)C
inactive: [6] | [13] | [7] | [1] | [2] | [3] | [5] | [12] | [18] | [10]

Cc1cc(Cc2ccc(N)c(C)c2)ccc1N
inactive: [6] | [7] | [1] | [2] | [3] | [5] | [12] | [10]

OCC(CO)n1cnc(-c2ccc(F)cc2)c1-c1ccnc(Oc2ccccc2)n1
active: [10] 6.83 µM
inactive: [6] | [7] | [1] | [2] | [3] | [4] | [8] | [5] | [16]

CC(C)OC(=O)C(C)(C)Oc1ccc(C(=O)c2ccc(Cl)cc2)cc1
active: [13] 25 µM | [7] 19.8 µM | [2] 30.6 µM | [10] 5.53 µM
inactive: [6] | [1] | [3] | [9] | [5] | [11]

Cc1ccc(-c2cc(C(F)(F)F)nn2-c2ccc(S(N)(=O)=O)cc2)cc1
active: [13] 5.72 µM | [1] 31.7 µM | [2] 24.6 µM | [3] 33.9 µM | [5] 36.8 µM | [12] 20 µM
inactive: [6] | [7] | [14] | [18] | [10] | [15]

COC(=O)CCCC(=O)OC
inactive: [6] | [7] | [1] | [2] | [3] | [9] | [5] | [16] | [11]

CCCCOC(=O)CCCCC(=O)OCCCC
not listed: [13] | [14] | [15] | [16] | [17]
inactive: all other assays above

Cc1cc(SC2=C(O)C[C@@](CCc3ccc(N)cc3)(C(C)C)OC2=O)c(C(C)(C)C)cc1CO
active: [10] 1.65 µM
not listed: [4] | [8] | [13] | [14] | [15] | [17] | [18]
inactive: all other assays above

O=C1O[C@H]([C@H](O)CO)C(O)=C1O
inactive: [13] | [7] | [1] | [2] | [3] | [5] | [16] | [11]

CCCCCCCCCCCCCCOS(=O)(=O)O
active: [8] 5.1 µM
inactive: [7] | [1] | [2] | [3] | [5] | [16] | [11]

C#CC(O)C(CC)CCCC (centres undefined)
inactive: [7] | [1] | [2] | [3] | [5] | [12] | [16]
active: [6] 67.2 µM | [13] 53.3 µM | [10] 25.5 µM

CC(C)c1cccc(C(C)C)c1NC(=O)NS(=O)(=O)c1cc(C(C)(C)O)co1
active: [10] 9.03 µM
not listed: [4] | [6] | [9] | [11] | [12] | [13] | [18]
inactive: all other assays above

CCN(CC)CCOc1ccc(C(=C(Cl)c2ccccc2)c2ccccc2)cc1
active: [7] 7.1 µM | [1] 13.5 µM | [2] 6.51 µM | [3] 13.8 µM | [5] 13.7 µM | [12] 2.92 µM
inactive: [6] | [7] | [8] | [9] | [14] | [15] | [11]

CCc1cc(C2=C(C(=O)O)N(c3ccccc3C(F)(F)F)S(=O)(=O)c3ccccc32)cc2c1OCO2
inactive: [1] | [3] | [9] | [5] | [11]
active: [13] 66.8 µM | [7] 61 µM | [2] 33.7 µM | [12] 16.6 µM | [10] 1.42 µM

CC(=O)O[C@]1(C(C)=O)CC[C@H]2[C@@H]3C=C(Cl)C4=CC(=O)[C@@H]5C[C@@H]5[C@]4(C)[C@H]3CC[C@@]21C
active: [7] 73.6 µM and 64.9 µM and 45.3 µM | [9] 100 µM | [12] 29.5 µM
inactive: [6] | [7] | [1] | [2] | [3] | [8] | [9] | [5] | [10] | [11]
